A number with no mark means an inactive call. Inconclusive results are not listed. Where a call stands in place of a potency, no number is given. Calls of active or inactive are those of the source. The call rests on the fitted dose curve; in most records, active means well fitted curve in the direction sought with a large enough effect in the repeat runs; inconclusive means weak or mixed curves; inactive means no such curve, though single readings can be large; an effect the other way counts as inactive or inconclusive.
Tests used:
[1] = Human pregnane X receptor (PXR) small molecule agonists, qHTS cell viability counter screen (AID 1346977); further: nearly all actives have a fitted effect of over 50% in size; further: potency means the concentration at half of the fitted maximal effect
Procedure, shortened: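 PXR-Luc HepG2, 2,000 cells/well, 5% charcoal-stripped FBS; 5hr settle; cpd 24hr, 37C/5% CO2; CellTiter-Fluor at 23hr, read 1hr later (fluorescence).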

[2] = Caspase-3/7 induction in HepG2 cells by small molecules, qHTS assay (AID 1346978); further: nearly all actives have a fitted effect of over 15% in size
Procedure, shortened: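 Wild-type HepG2 cells, 2,000/well, settled 5 hr at 37 C and 5% CO2, then compound-treated for 17 hr; caspase-3/7 activity read by luminescent Caspase-Glo 3/7 after 30 min at room temperature.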

[3] = Caspase-3/7 induction in CHO-K1 cells by small molecules, qHTS cell viability counter screen (AID 1346979); further: nearly all actives have a fitted effect of over 35% in size
Procedure, shortened: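 Cells (CHO-K1, wild type) are plated at 1,500 per well and incubated 5hr. Test compounds in DMSO are then pinned in, followed by 16hr at 37C and 5% CO2. Viability is read by CellTiter-Fluor fluorescence after 1hr.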

[4] = Caspase-3/7 induction in HepG2 cells by small molecules, qHTS cell viability counter screen (AID 1346981); further: series mostly up to about 92 µM; nearly all actives have a fitted effect of over 30% in size
Procedure, shortened: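 Viability determined by CellTiter-Fluor fluorescence in HepG2 wells also used for the luminescent Caspase-Glo 3/7 read. Compounds were present for 16 hr at 37 C, 5% CO2 before reagent addition.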

[5] = biological target: Nuclear receptor subfamily 1 group I member 2 (Homo sapiens) (UniProt O75469); experiment: Human pregnane X receptor (PXR) small molecule agonists, qHTS assay (AID 1346982); further: nearly all actives have a fitted effect of over 35% in size; further: potency means the concentration at half of the fitted maximal effect
Procedure, shortened: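 Compound-induced hPXR transactivation of a CYP3A4 luciferase reporter was scored in HepG2 PXR-Luc cells over 24 hr at 37 C, 5% CO2, by luminescence.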

[6] = biological target: Cytochrome P450 2D6 (Homo sapiens) (UniProt P10635); experiment: Cytochrome P450 Family 2 Subfamily D Member 6 (CYP2D6) small molecule antagonists: luciferase reporter qHTS assay (AID 1671196); further: nearly all actives have a fitted effect of over 50% in size; further: potency means the concentration at half of the fitted maximal effect
Procedure, shortened: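 Each well received CYP2D6 with its proluciferin substrate and chemical, sat 10 min, then got NADPH regeneration solution for 1 h at room temperature. Luminescence in RLU served as the activity measure.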

[7] = biological target: Cytochrome P450 2C19 (Homo sapiens) (UniProt P33261); experiment: Cytochrome P450 Family 2 Subfamily C Member 19 (CYP2C19) small molecule antagonists: luciferase reporter qHTS assay (AID 1671197); further: nearly all actives have a fitted effect of over 65% in size; further: potency means the concentration at half of the fitted maximal effect
Procedure, shortened: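 CYP2C19 P450-Glo, 1536-well qHTS. Cpd + enzyme/proluciferin substrate 10 min RT; + NADPH regen, 37C 1 h; stop with luciferin detection reagent, 20 min RT, luminescence (RLU). Pos ctrl ketoconazole.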

[8] = biological target: Cytochrome P450 2C9 (Homo sapiens) (UniProt P11712); experiment: Cytochrome P450 Family 2 Subfamily C Member 9 (CYP2C9) small molecule antagonists: luciferase reporter qHTS assay (AID 1671198); further: nearly all actives have a fitted effect of over 50% in size; further: potency means the concentration at half of the fitted maximal effect
Procedure, shortened: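 P450-Glo proluciferin substrate with CYP2C9 enzyme; 10 min RT preincubation, then NADPH regeneration 1 h at 37C; luciferin detection reagent 20 min RT, luminescence in relative luminescence units.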

[9] = biological target: Cytochrome P450 1A2 (Homo sapiens) (UniProt P05177); experiment: Cytochrome P450 Family 1 Subfamily A Member 2 (CYP1A2) small molecule antagonists: luciferase reporter qHTS assay (AID 1671199); further: nearly all actives have a fitted effect of over 50% in size; further: potency means the concentration at half of the fitted maximal effect
Procedure, shortened: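 Enzymatic CYP1A2 assay, human, luminescent: 10 min compound–enzyme–substrate preincubation, 1 h NADPH-dependent turnover, 20 min detection step, room temperature throughout. Reduced light indicates lower CYP1A2 activity.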

[10] = biological target: Voltage-gated inwardly rectifying potassium channel KCNH2 (Homo sapiens) (UniProt Q12809); experiment: Human Ether-a-go-go-Related Gene (hERG) channel small molecule antagonists: fluorescence cell-based qHTS assay (AID 1671200); further: nearly all actives have a fitted effect of over 50% in size; further: potency means the concentration at half of the fitted maximal effect
Procedure, shortened: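 Channel function was assessed by thallium flux. Cells seeded the previous day and kept at 37 C took up FluxOR II dye over 1 h in the dark at room temperature, then sat another 10 min before stimulation.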

[11] = biological target: Cytochrome P450 3A4 (Homo sapiens) (UniProt P08684); experiment: Cytochrome P450 Family 3 Subfamily A Member 4 (CYP3A4) small molecule antagonists: luciferase reporter qHTS assay (AID 1671201); further: nearly all actives have a fitted effect of over 50% in size; further: potency means the concentration at half of the fitted maximal effect
Procedure, shortened: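 Compounds in DMSO were pin-transferred onto CYP3A4 enzyme-substrate mix and held 10 min at room temperature. NADPH regenerating solution started the reaction for 1 h; luciferin detection reagent stopped it, and luminescence was read after 20 min.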

[12] = Caspase-3/7 induction in CHO-K1 cells by small molecules, qHTS assay (AID 1346980); further: nearly all actives have a fitted effect of over 15% in size
Procedure, shortened: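 Wild-type CHO-K1 cells exposed to compounds for 17hr at 37 C, 5% CO2. Caspase-3/7 activity then measured by Caspase-Glo 3/7 luminescence after 30min at room temperature.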

[13] = biological target: Nuclear receptor subfamily 1 group I member 2 (Rattus norvegicus) (UniProt Q9R1A7); experiment: Rat pregnane X receptor (rPXR) activation by small molecules, qHTS assay (AID 1346983); details: rPXR luciferase reporter cells, One-Glo luminescence, 24 h; max activation: active compounds read high; further: nearly all actives have a fitted effect of over 20% in size; further: potency means the concentration at half of the fitted maximal effect
Procedure, shortened: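 Cell-based rPXR activation assay: rPXR cells, 2,000 per well, rested 5hr at 37 C, then exposed to compounds in DMSO for 24 hr at 37 C. Luciferase activity read by One-Glo luminescence after 30 min at room temperature.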

[14] = biological target: Nuclear receptor subfamily 1 group I member 2 (Homo sapiens) (UniProt O75469); experiment: CYP3A4 induction through human pregnane X receptor (PXR) by small molecules, qHTS assay (AID 1346984); further: nearly all actives have a fitted effect of over 40% in size
Procedure, shortened: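 Readings come from a luciferase reporter: DPX-2 cells, which are HepG2 cotransfected with PXR and a CYP3A4-promoter construct, were exposed to test compounds for 24 h at 37C before One-Glo detection.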

[15] = biological target: Nuclear receptor subfamily 1 group I member 2 (Homo sapiens) (UniProt O75469); experiment: Human pregnane X receptor (PXR) activation by small molecules, qHTS assay (AID 1346985); further: nearly all actives have a fitted effect of over 40% in size
Procedure, shortened: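 DPX-2 cells (HepG2 co-transfected with a PXR response element and a CYP3A4-promoter luciferase construct) were seeded at 2,000 per well, rested 5 hr at 37C, then exposed to DMSO-dissolved compounds for 24 hr. Activation was read as luciferase luminescence.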

Sequence of Cytochrome P450 2D6 (Homo sapiens) (P10635 whole entry, looked up): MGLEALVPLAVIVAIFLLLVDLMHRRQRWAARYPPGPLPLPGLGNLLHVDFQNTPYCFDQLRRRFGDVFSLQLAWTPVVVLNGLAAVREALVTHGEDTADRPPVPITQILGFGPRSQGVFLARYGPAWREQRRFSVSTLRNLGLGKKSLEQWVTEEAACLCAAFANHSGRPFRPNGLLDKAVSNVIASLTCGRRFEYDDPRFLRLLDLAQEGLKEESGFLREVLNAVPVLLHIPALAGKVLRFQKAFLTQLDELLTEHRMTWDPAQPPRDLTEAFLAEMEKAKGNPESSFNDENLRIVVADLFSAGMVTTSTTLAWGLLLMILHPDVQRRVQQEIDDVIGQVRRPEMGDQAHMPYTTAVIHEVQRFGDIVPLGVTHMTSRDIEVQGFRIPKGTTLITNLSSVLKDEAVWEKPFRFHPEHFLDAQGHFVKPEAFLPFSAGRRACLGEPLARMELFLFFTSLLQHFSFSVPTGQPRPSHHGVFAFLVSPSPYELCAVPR
Sequence of Nuclear receptor subfamily 1 group I member 2 (Homo sapiens) (O75469 whole entry, looked up): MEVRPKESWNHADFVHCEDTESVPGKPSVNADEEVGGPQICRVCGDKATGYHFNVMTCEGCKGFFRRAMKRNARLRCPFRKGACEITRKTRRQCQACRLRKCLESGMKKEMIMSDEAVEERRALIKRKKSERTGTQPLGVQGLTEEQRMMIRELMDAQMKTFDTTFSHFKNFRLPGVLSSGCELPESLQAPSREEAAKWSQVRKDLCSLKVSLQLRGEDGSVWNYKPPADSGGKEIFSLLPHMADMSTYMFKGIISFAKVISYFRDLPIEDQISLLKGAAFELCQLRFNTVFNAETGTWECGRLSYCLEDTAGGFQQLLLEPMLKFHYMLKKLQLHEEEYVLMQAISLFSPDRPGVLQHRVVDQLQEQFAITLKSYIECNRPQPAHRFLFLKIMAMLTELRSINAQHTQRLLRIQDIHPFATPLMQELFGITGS
Sequence of Cytochrome P450 2C19 (Homo sapiens) (P33261 whole entry, looked up): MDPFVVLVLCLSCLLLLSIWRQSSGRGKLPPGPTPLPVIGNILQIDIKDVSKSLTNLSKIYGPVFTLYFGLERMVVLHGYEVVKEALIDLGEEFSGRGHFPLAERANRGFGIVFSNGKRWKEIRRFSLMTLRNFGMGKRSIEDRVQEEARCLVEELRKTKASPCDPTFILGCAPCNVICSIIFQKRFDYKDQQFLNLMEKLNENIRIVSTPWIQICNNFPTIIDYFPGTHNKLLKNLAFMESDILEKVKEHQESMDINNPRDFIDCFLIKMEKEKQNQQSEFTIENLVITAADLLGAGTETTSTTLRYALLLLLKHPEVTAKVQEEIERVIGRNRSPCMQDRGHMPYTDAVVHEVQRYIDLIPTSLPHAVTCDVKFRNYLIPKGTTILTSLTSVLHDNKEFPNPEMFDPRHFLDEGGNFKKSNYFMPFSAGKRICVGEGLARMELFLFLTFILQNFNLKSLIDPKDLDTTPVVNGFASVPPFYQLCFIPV
Sequence of Cytochrome P450 3A4 (Homo sapiens) (P08684 whole entry, looked up): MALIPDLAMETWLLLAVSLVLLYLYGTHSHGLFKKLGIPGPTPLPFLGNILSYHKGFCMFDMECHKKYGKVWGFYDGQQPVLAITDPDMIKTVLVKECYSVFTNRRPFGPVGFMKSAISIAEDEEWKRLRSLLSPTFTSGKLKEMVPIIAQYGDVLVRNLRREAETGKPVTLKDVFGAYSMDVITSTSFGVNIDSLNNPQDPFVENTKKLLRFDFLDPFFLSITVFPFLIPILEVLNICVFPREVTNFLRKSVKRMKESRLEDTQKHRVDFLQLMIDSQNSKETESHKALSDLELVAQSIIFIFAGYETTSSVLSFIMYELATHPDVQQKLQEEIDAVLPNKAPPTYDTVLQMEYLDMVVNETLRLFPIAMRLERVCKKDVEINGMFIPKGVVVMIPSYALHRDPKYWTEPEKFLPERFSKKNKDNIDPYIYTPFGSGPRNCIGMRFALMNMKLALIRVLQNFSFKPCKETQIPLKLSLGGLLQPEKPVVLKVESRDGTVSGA
Sequence of Cytochrome P450 1A2 (Homo sapiens) (P05177 whole entry, looked up): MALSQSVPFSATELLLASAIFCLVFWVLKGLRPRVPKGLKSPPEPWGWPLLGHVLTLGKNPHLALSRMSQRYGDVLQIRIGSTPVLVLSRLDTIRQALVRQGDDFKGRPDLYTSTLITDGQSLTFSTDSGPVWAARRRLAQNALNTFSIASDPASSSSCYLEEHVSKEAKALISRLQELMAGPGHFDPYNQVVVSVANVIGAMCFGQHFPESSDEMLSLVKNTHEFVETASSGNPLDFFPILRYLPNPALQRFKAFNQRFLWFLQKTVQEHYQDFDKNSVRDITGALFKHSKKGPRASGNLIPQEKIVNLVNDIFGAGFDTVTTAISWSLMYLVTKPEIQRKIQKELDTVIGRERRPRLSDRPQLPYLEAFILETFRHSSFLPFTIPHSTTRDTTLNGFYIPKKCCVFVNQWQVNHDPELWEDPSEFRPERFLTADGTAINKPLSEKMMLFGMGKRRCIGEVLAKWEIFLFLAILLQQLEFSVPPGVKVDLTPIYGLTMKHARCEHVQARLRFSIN
Sequence of Cytochrome P450 2C9 (Homo sapiens) (P11712 whole entry, looked up): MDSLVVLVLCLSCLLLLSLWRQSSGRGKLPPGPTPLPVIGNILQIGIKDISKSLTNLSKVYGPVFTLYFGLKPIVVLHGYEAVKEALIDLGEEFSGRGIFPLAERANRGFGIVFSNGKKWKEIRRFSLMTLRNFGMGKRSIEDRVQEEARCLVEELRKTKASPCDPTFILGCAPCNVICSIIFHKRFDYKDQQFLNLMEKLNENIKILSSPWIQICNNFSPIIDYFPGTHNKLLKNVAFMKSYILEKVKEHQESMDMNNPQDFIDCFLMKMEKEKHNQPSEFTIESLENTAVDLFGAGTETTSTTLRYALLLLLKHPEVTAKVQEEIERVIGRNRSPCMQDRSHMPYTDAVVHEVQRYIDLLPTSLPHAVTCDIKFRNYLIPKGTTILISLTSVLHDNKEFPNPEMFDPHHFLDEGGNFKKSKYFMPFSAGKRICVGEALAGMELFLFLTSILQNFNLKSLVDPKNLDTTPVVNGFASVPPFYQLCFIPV
Sequence of Voltage-gated inwardly rectifying potassium channel KCNH2 (Homo sapiens) (Q12809 whole entry, looked up): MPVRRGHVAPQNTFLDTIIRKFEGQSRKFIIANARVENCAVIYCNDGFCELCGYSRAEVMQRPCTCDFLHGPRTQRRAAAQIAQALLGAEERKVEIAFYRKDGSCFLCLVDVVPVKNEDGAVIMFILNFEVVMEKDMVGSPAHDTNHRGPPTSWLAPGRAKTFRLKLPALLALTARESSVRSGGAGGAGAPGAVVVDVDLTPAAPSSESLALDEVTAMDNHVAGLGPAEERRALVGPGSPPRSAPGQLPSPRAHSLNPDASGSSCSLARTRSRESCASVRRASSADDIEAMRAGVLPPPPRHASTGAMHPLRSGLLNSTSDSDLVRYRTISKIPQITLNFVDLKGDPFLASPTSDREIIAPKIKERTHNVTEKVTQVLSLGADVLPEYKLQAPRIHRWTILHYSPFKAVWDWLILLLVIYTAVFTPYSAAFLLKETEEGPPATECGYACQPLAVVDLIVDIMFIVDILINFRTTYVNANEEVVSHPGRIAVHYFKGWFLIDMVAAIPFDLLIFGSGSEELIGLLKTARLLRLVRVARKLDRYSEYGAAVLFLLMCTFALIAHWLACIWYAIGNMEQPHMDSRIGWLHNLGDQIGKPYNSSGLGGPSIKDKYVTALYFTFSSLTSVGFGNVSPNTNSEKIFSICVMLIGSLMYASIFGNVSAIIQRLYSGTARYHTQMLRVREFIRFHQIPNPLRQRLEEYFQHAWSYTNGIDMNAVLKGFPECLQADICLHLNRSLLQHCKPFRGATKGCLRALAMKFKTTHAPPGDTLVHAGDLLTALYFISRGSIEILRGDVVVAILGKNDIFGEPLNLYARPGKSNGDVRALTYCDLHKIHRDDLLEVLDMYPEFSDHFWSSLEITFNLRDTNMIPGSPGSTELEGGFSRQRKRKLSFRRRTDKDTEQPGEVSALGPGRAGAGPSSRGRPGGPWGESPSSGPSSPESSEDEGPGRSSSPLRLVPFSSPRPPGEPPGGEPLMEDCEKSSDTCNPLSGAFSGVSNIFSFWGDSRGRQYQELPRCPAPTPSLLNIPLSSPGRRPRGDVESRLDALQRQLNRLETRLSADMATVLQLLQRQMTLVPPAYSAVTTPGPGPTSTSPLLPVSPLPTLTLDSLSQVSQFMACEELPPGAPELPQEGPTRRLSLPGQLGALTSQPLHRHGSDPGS
Sequence of Nuclear receptor subfamily 1 group I member 2 (Rattus norvegicus) (Q9R1A7 whole entry, looked up): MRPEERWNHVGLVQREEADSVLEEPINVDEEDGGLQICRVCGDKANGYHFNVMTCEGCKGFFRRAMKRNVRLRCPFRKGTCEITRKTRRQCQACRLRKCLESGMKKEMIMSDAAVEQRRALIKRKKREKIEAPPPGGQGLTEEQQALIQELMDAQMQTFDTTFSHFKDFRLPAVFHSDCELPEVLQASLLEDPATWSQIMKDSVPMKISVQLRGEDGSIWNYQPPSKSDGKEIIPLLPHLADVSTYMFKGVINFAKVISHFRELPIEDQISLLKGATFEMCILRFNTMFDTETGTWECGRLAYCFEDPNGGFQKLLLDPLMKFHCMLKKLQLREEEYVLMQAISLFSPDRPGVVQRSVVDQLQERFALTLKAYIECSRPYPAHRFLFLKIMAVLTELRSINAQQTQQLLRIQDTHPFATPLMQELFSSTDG

Row | Compound | Potency [1] | Potency [2] | Potency [3] | Potency [4] | Potency [5] | Potency [6] | Potency [7] | Potency [8] | Potency [9] | Potency [10] | Potency [11] | outcome [12] | Potency [13] | Potency [14] | Potency [15] | max activation [13]
1 | CC(C)CCCC(=O)O | inactive | inactive | inactive | inactive | inactive | inactive | inactive | inactive | inactive | inactive | inactive | – | – | – | – | –
2 | CCOC(=O)[C@@H](C)Oc1ccc(Oc2nc3ccc(Cl)cc3o2)cc1 | inactive | inactive | inactive | inactive | 61.1 µM (active) | 31.7 µM (active) | 79.6 µM (active) | 35.6 µM (active) | – | – | inactive | inactive | – | – | – | –
3 | Cc1occc1C(=O)Nc1ccc(C(=O)N2CCC(F)(F)/C(=C\C(=O)N3CCC(N4CCCCC4)CC3)c3ccccc32)cc1 | 17 µM (active) | inactive | inactive | – | 19.1 µM (active) | 2.79 µM (active) | inactive | – | 9.9 µM (active) | 6.09 µM (active) | 0.394 µM (active) | – | – | – | – | –
4 | CC(=O)[C@H]1CC[C@H]2[C@@H]3C[C@H](C)C4=CC(=O)CC[C@]4(C)[C@H]3[C@@H](O)C[C@]12C | inactive | inactive | – | inactive | 13.3 µM (active) | inactive | – | 1.23 µM (active) | inactive | – | – | inactive | 2.51 µM (active) | inactive | inactive | –
5 | CCn1nc(C)c2c1C(=O)NCC(c1ccc(O)cc1)=N2 | inactive | inactive | inactive | inactive | – | inactive | inactive | 44.8 µM (active) | 63.3 µM (active) | inactive | 31.7 µM (active) | inactive | – | – | – | –
6 | CCCCC(CC)COC(=O)COc1ccc(Cl)cc1C (stereo not drawn) | inactive | inactive | inactive | inactive | inactive | inactive | 8.94 µM (active) | – | 12.6 µM (active) | inactive | 8.94 µM (active) | – | – | – | – | –
7 | O=C(O)c1c(O)c(-c2ccccc2)nc2ccccc12 | inactive | inactive | inactive | inactive | inactive | inactive | – | 30.9 µM (active) | 17.4 µM (active) | inactive | inactive | inactive | – | – | – | –
8 | O=C(NCCCN1CCOCC1)c1ccc(Cl)cc1 | inactive | inactive | – | inactive | inactive | 2.45 µM (active) | inactive | inactive | inactive | inactive | inactive | inactive | – | inactive | inactive | 4.03%
9 | NC(=O)Nc1ccc(Cl)cc1 | inactive | inactive | inactive | inactive | inactive | inactive | 79.3 µM (active) | – | 31.6 µM (active) | inactive | inactive | inactive | – | – | – | –
